This is part of a sample that, as a whole, favours compounds with a hit. Of some 83,000 tested, about 20% had one in any assay.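 Values shown are percent growth following 48 h exposure of cells in 96-well plates to a single concentration of compound; below 10 was considered active.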 Unmarked numbers belong to inactive results. Calls of active or inactive are those of the source.

Among the test systems are SR leukemia; RPMI-8226 leukemia; OVCAR-8 ovarian; OVCAR-5 ovarian; OVCAR-4 ovarian; SK-OV-3 ovarian; IGROV1 ovarian; OVCAR-3 ovarian; HS 578T breast; NCI/ADR-RES ovarian; T-47D breast; BT-549 breast; MDA-MB-435 melanoma; SW-620 colon; MCF7 breast; HCT-116 colon; HCC-2998 colon; KM12 colon; MDA-MB-468 breast.
What all share (assay): NCI-60 one-dose screen, 48 h (100 = growth as untreated, 0 = no growth, -100 = all killed)
Details in all cases: 10 µM unless noted

On to `CCN1CCN(Cc2ccc(C(=O)Nc3cccc(Nc4ccc5c(OC)cccc5n4)c3)cc2C(F)(F)F)CC1`, for which the growth was -35.1% (active) with SR leukemia; -34.8% (active) in the test with RPMI-8226 leukemia; -66.1% (active) with OVCAR-8 ovarian; -91.9% (active) in the test on OVCAR-5 ovarian; -53.1% (active) in the test on OVCAR-4 ovarian; -8.33% (active) with SK-OV-3 ovarian. The growth in the test on IGROV1 ovarian was -83.6% (active); in the test on OVCAR-3 ovarian, 4.54% (active); in the test with HS 578T breast, -16.4% (active); in the test on NCI/ADR-RES ovarian, -81% (active); with T-47D breast, -71.4% (active); in the test on BT-549 breast, -94% (active). Further, the growth was -94.9% (active) with MDA-MB-435 melanoma; 7.01% (active) with SW-620 colon; -89.1% (active) in the test on MCF7 breast; -56.4% (active) in the test with HCT-116 colon; -94% (active) in the test on HCC-2998 colon; -37.6% (active) with KM12 colon. The growth in the test with MDA-MB-468 breast was -94.7% (active).
With `COc1ccc2[nH]c(O)c(N=Nc3nc(-c4ccc(Br)cc4)cs3)c2c1`, the growth was 19.3% in the test on SR leukemia; 16.3% in the test on RPMI-8226 leukemia; -23.7% (active) with OVCAR-8 ovarian; 31.4% in the test on OVCAR-5 ovarian; -69.6% (active) with OVCAR-4 ovarian; -35.3% (active) with SK-OV-3 ovarian. The growth in the test on IGROV1 ovarian is 30.6%; in the test with OVCAR-3 ovarian, -71.3% (active); with HS 578T breast, 29.3%; in the test on NCI/ADR-RES ovarian, -24.6% (active); with T-47D breast, -27.2% (active); in the test on BT-549 breast, 35%. In addition, the growth in the test on MDA-MB-435 melanoma is 50.3%; in the test on SW-620 colon, 4.99% (active); in the test with MCF7 breast, -16.4% (active); in the test with HCT-116 colon it was -63.1% (active); in the test with HCC-2998 colon it was 51.4%; with KM12 colon, 55.6%. Moreover, the growth in the test with MDA-MB-468 breast is -7.45% (active).
For `Nc1cc2ccccc2c(=O)n1NC(=O)c1ccccc1`, the growth is 84.3% in the test on SR leukemia; 94.2% in the test with RPMI-8226 leukemia; 104% in the test with OVCAR-8 ovarian; 107% in the test on OVCAR-5 ovarian; 98.6% with OVCAR-4 ovarian; 93.5% in the test with SK-OV-3 ovarian. Also, the growth is 90.2% in the test on IGROV1 ovarian; 70.6% with OVCAR-3 ovarian; 91.4% with HS 578T breast; 102% in the test on NCI/ADR-RES ovarian; 77.7% with T-47D breast; 120% in the test with BT-549 breast. Moreover, the growth with MDA-MB-435 melanoma was 99.8%; in the test on SW-620 colon, 94.8%; with MCF7 breast it was 53.8%; in the test with HCT-116 colon it was 96.5%; with HCC-2998 colon, 120%; in the test on KM12 colon it was 97.7%. Further, the growth in the test with MDA-MB-468 breast was -35.4% (active).
In the case of `Cc1ccc(C(C)C)cc1Oc1cccc(-c2c(-c3ccc(C(F)(F)F)cc3)ncn2C2CCNCC2)n1`, the growth was -75.5% (active) with SR leukemia; -59% (active) with RPMI-8226 leukemia; -66.9% (active) in the test on OVCAR-8 ovarian; -69.5% (active) with OVCAR-5 ovarian; -89% (active) with OVCAR-4 ovarian; -93.7% (active) in the test on SK-OV-3 ovarian. The growth in the test with IGROV1 ovarian was -91.5% (active); with OVCAR-3 ovarian, -69.2% (active); in the test with HS 578T breast it was -63.1% (active); with NCI/ADR-RES ovarian it was -83% (active); in the test on T-47D breast it was -83.6% (active); in the test on BT-549 breast, -98.6% (active). For the same compound, the growth in the test with MDA-MB-435 melanoma is -93.4% (active); in the test on SW-620 colon, -85.5% (active); with MCF7 breast it was -85.3% (active); with HCT-116 colon, -94.3% (active); in the test on HCC-2998 colon, -85.4% (active); with KM12 colon, -79.5% (active). Also, the growth in the test with MDA-MB-468 breast was -90.3% (active).
As to `O=C(Cn1c(-c2ccccc2)nc2ccccc21)N=Nc1c(O)[nH]c2ccc(Br)cc12`, the growth was -25.7% (active) in the test with SR leukemia; 21.9% with RPMI-8226 leukemia; -39.2% (active) in the test with OVCAR-8 ovarian; 0.0575% (active) in the test on OVCAR-5 ovarian; -62.1% (active) with OVCAR-4 ovarian; -47.9% (active) in the test with SK-OV-3 ovarian. For the same compound, the growth was -41.8% (active) with IGROV1 ovarian; -22.5% (active) in the test on OVCAR-3 ovarian; -28.8% (active) with HS 578T breast; -55.7% (active) in the test with NCI/ADR-RES ovarian; -59.4% (active) with T-47D breast; -53.7% (active) in the test on BT-549 breast. The growth in the test with MDA-MB-435 melanoma is -32.3% (active); with SW-620 colon, 11.9%; in the test on MCF7 breast it was -18.6% (active); with HCT-116 colon, 1.09% (active); in the test with HCC-2998 colon, 0.134% (active); with KM12 colon it was 15%. Moreover, in the test on MDA-MB-468 breast, the growth is -53.4% (active).
For the compound `COc1ccc(N=Nc2c(N)nn3c(-c4cc5cc(Br)ccc5oc4=O)ccnc23)cc1`, the growth was 28% with SR leukemia; 48.5% in the test with RPMI-8226 leukemia; 19.5% in the test with OVCAR-8 ovarian; 33.4% with OVCAR-5 ovarian; 32.2% with OVCAR-4 ovarian; 17.4% in the test on SK-OV-3 ovarian. The growth in the test with IGROV1 ovarian was 6.35% (active); in the test on OVCAR-3 ovarian, 25.3%; in the test with HS 578T breast, 35.4%; with NCI/ADR-RES ovarian, 15.5%; with T-47D breast, 10.8%; in the test with BT-549 breast, -2.5% (active). Further, the growth in the test with MDA-MB-435 melanoma is 54.2%; in the test with SW-620 colon it was 56.1%; in the test on MCF7 breast it was 26.4%; in the test with HCT-116 colon, 23.8%; in the test with HCC-2998 colon, 20.2%; with KM12 colon, 36.1%. Further, the growth in the test with MDA-MB-468 breast is -22.7% (active).
As to `CN1CCN(c2ccc3c4c(cccc24)C(=O)N(c2cccc(-c4nn(-c5ccccc5)cc4-c4nc5ccccc5s4)c2)C3=O)CC1`, the growth with SR leukemia is -25% (active); in the test on RPMI-8226 leukemia it was 43.1%; in the test with OVCAR-8 ovarian it was 94.6%; with OVCAR-5 ovarian it was 122%; in the test on OVCAR-4 ovarian, 103%; in the test with SK-OV-3 ovarian it was 135%. Further, the growth with IGROV1 ovarian was 93.8%; in the test with OVCAR-3 ovarian, 118%; with HS 578T breast, 91.7%; with NCI/ADR-RES ovarian, 95.2%; in the test on T-47D breast, 109%; in the test with BT-549 breast it was 97.1%. Moreover, the growth with MDA-MB-435 melanoma was 95.1%; with SW-620 colon it was 93%; in the test with MCF7 breast, 5.13% (active); in the test with HCT-116 colon, 79%; in the test on HCC-2998 colon it was 79.2%; in the test with KM12 colon, 73.5%. Also, the growth in the test with MDA-MB-468 breast was 94.1%.
Regarding `COc1cccc2nc(Nc3cccc(NC(=O)c4ccc(CN5CCN(C)CC5)c(C(F)(F)F)c4)c3)ccc12`, the growth in the test on SR leukemia was -36.1% (active); in the test on RPMI-8226 leukemia it was -40.2% (active); with OVCAR-8 ovarian it was -65.2% (active); in the test with OVCAR-5 ovarian it was -98% (active); in the test on OVCAR-4 ovarian it was -82.9% (active); in the test on SK-OV-3 ovarian, -81.9% (active). Moreover, the growth in the test with IGROV1 ovarian is -87.1% (active); with OVCAR-3 ovarian it was -36.6% (active); with HS 578T breast it was -21.1% (active); in the test with NCI/ADR-RES ovarian it was -89.7% (active); with T-47D breast, -75.9% (active); in the test on BT-549 breast it was -93.7% (active). Also, the growth was -98.1% (active) with MDA-MB-435 melanoma; -92.8% (active) in the test on SW-620 colon; -79.2% (active) in the test on MCF7 breast; -66.9% (active) with HCT-116 colon; -96.8% (active) in the test on HCC-2998 colon; -51.1% (active) in the test on KM12 colon. Besides, in the test on MDA-MB-468 breast, the growth was -97.2% (active).

(Values after PubChem BioAssay (NCI).)
